Values without a mark were called inactive. Calls of active or inactive are those of the source.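 How the source made its calls: active means compounds that lower survival of DLD-1 colon cancer cells in the luminescence readout, no cutoff given; inactive means the rest.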 Non-standard residues stand in square brackets, D forms with d. Residues, ends and D or L forms follow the SMILES beside them. pGlu = O=C1CC[C@@H](C(=O)O)N1
Assay: decreased DLD-1 cellular survival, CellTiter-Glo luminescent readout, NPC compound collection, primary HTS (AID 1117346)
Settings: DLD-1 viability, CellTiter-Glo luminescence; at 20 µM (top of the series)

SMILES	viability decrease (inhibition)
Cc1cccc(C)c1NC(=O)CN(CC(=O)O)CC(=O)O	8.9%
CCCCCCCCCCOCC(O)CN (centres undefined)	98.4% (active)
Nc1ccc([N+](=O)[O-])c(C(F)(F)F)c1	18.5%
CC1(C)OC[C@@H]2O[C@@]3(C(=O)O)OC(C)(C)O[C@H]3[C@@H]2O1	0.3%
CC(O)CCCCn1c(=O)c2c(ncn2C)n(C)c1=O (centres undefined)	6.4%
CC(=O)OC[C@H]1O[C@@](COC(C)=O)(O[C@H]2O[C@H](COC(C)=O)[C@@H](OC(C)=O)[C@H](OC(C)=O)[C@H]2OC(C)=O)[C@@H](OC(C)=O)[C@@H]1OC(C)=O	-8%
CCc1oc2ccccc2c1C(=O)c1cc(I)c(O)c(I)c1	102% (active)
CCCCC(C)(O)CC=C[C@H]1[C@H](O)CC(=O)[C@H]1CCCCCCC(=O)OC (some centres undefined)	66.4% (active)
O=C1c2ccccc2CCc2ccccc21	9.1%
Nc1c(NC/C=C\COc2cc(CN3CCCCC3)ccn2)c(=O)c1=O	-5%
Oc1ccccc1-c1nnco1	-0.7%
C=CCNc1nc(NCC=C)nc(N2CCN(C(c3ccc(F)cc3)c3ccc(F)cc3)CC2)n1	49.4%
O=Cc1ccccc1C=O	-1.7%
CC(=O)OC[C@H]1O[C@@H](n2ncc(=O)[nH]c2=O)[C@H](OC(C)=O)[C@@H]1OC(C)=O	-5.9%
Oc1cccc(O)c1O	17.2%
CCCC(=O)O[C@]1(C(=O)CC)CC[C@H]2[C@@H]3CCC4=CC(=O)CC[C@]4(C)[C@H]3[C@@H](O)C[C@@]21C	25.5%
OCCCc1ccccc1	7.85%
CC(C)C(=O)Nc1cccc(C2CN3CCSC3=N2)c1 (centres undefined)	-14.4%
CCNC(=O)[C@@H]1CCCN1C(=O)[C@H](CCCN=C(N)N)NC(=O)[C@H](CC(C)C)NC(=O)CNC(=O)[C@H](Cc1ccc(O)cc1)NC(=O)[C@H](CO)NC(=O)[C@H](Cc1c[nH]c2ccccc12)NC(=O)[C@H](Cc1cnc[nH]1)NC(=O)[C@@H]1CCC(=O)N1 ([pGlu]HWSYGLRP-NHEt)	29.7%
CN1CC(O)c2cc(N=NC(N)=O)c(O)cc21 (centres undefined)	2.4%

SMILES	viability decrease (inhibition)
C[C@@H]1C[C@H]2[C@@H]3CCC4=CC(=O)C=C[C@]4(C)[C@@]3(F)[C@@H](O)C[C@]2(C)[C@@]1(O)C(=O)COC(=O)c1ccncc1	-18.6%
c1ccc2[nH]ccc2c1	6.25%
O=C(O)COc1nn(Cc2ccccc2)c2ccccc12	8.6%
C[C@]12C=CC(=O)C=C1[C@@H](F)C[C@@H]1[C@@H]2[C@@H](O)C[C@@]2(C)[C@H]1CC[C@]2(O)C(=O)CO	-6.1%
O=S(=O)(O)CC(S)CS (centres undefined)	-6.6%
CCOC(=O)c1ccc(NC(=O)CN2CCCCC2)cc1	5.8%
CN1[C@@H]2CC[C@H]1CC(NC(=O)n1c(=O)[nH]c3ccccc31)C2 (some centres undefined)	-7.7%
Cc1cn([C@@H]2O[C@H](CO)[C@@H](O)[C@H]2F)c(=O)[nH]c1=O	6.8%
Cc1ccc(O)c2ncccc12	4.9%
OCc1ccc(Cl)cc1Cl	13.2%
CN(C)[C@@H]1C(=O)C(C(N)=O)=C(O)[C@@]2(O)C(=O)C3=C(O)c4c(O)cccc4C[C@H]3C[C@@H]12	89.5% (active)
CCS(=O)(=O)c1ccc(OC)c(C(=O)OC)c1	8.8%
OC[C@H]1O[C@@H](n2cnc3c(=S)nc[nH]c32)[C@H](O)[C@@H]1O	73.5% (active)
NS(=O)(=O)c1cc(-c2nn[nH]n2)c(NCc2cccs2)cc1Cl	-10.7%
Cc1cc(CCCOc2c(C)cc(-c3noc(C(F)(F)F)n3)cc2C)on1	71.8% (active)
Cc1c(C)n(Cc2ccccc2)c2ccc(C(=O)OCCN(C)C)cc12	95% (active)
O=C1NC(c2ccccc2)(c2ccccc2)C(=O)N1COP(=O)(O)O	-11%
CC(C)=CCC/C(C)=C/CC/C(C)=C/C(=O)OCC(=O)[C@@]1(O)CC[C@H]2[C@@H]3CCC4=CC(=O)C=C[C@]4(C)[C@H]3[C@@H](O)C[C@@]21C	88.5% (active)
O=C1CC[C@H](C(=O)N2CCCCC2)N1	0.1%

Reference: PubChem BioAssay
